Measurements published in the supplement of paper PMC3334620.
Over roughly 33,000 sequences, “E-score (-0.5 to 0.5)” has its median near -0.056; the highest 2% begin near 0.38. The list comes from a sample in which the highest values are over-represented; it also holds similar and randomly drawn sequences.

target: Stb4 (UniProt P50104); experiment: PBM E-score (8-mer binding enrichment) (E-score (-0.5 to 0.5)); higher = stronger / more preferred TF binding; conditions: protein concentration: 200 nM; construct: GST-DNA-binding domain
Sequence of UniProt P50104 (P50104 whole entry, the tested form may be a part): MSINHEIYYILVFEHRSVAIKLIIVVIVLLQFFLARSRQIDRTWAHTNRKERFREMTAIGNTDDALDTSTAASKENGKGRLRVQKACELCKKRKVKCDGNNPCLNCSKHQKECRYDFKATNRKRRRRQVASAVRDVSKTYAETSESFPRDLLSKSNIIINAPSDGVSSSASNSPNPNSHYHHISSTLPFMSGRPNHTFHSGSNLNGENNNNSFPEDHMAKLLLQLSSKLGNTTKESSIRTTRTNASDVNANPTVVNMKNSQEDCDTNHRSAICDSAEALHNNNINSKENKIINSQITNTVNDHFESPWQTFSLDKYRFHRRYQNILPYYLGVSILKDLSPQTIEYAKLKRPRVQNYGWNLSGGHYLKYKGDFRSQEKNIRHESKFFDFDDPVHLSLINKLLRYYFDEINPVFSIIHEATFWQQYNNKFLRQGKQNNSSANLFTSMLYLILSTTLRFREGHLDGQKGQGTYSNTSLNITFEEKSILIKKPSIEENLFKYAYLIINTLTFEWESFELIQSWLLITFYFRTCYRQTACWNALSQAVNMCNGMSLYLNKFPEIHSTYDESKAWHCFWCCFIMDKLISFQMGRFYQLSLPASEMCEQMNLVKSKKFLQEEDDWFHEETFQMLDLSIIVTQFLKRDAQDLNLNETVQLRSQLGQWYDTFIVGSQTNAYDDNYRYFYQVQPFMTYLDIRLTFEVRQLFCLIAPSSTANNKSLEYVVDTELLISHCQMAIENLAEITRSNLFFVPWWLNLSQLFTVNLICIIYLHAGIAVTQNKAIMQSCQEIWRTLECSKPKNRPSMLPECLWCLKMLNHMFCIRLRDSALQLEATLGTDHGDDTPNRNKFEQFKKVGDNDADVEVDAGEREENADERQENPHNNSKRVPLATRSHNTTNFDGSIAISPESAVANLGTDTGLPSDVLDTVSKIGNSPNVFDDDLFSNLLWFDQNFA
Method in brief: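 PURExpress in vitro transcription/translation supplied GST-tagged yeast transcription factors, either full-length or DNA-binding domain. Applied at about 100-200 nM to universal all-10-mer Agilent arrays double-stranded by primer extension, the bound protein was detected with fluorescent anti-GST. E-scores, modified Wilcoxon-Mann-Whitney statistics, were given by the Universal PBM Analysis Suite to ungapped eight-base words pooled with their reverse complements after masliner normalisation.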

Sequence | PBM E-score
CACCTGCG | -0.018
GGTTGGAA | 0.12
ATCACAAA | -0.149
AAGGGTTC | -0.14
ACGGATGC | 0.298
CATGTTCC | 0.115
ACCGCTTG | -0.0825
ACTTCCGA | 0.479
CCCGGACG | 0.163
CCGGAAGC | 0.395
AGCTCGCA | -0.108
CAAGTTTA | -0.136
CTATCCAA | -0.268
CACGAGCA | -0.18
CTGCCGAA | 0.411
CACGGAGC | 0.174
ATTATCCG | 0.475
AAGCCAAG | -0.0879
GGTGCCTA | -0.0355
TATACCGA | 0.383
GCTTCGCA | -0.173
CTGAGGGA | -0.284
CGATTAAG | -0.128
GCTGGCAC | -0.224
CCTACAAG | -0.104

Sequence | PBM E-score
ACAGCCGA | 0.383
AGGTTCGG | 0.403
ATGCTCGA | -0.139
CGGAATTA | 0.401
CACTCGGG | 0.371
GAATCGGA | 0.38
CGTTACTC | -0.0977
TACGGATA | 0.385
ATTTCCGA | 0.47
TACCCCGA | 0.342
GTGTCGGA | 0.395
GCCTGCAA | -0.18
CATGCCAA | -0.257
TCCGACCA | 0.388
CGGATAGC | 0.394
AACCATGT | 0.0503
CAATCCGG | 0.244
GAGTCGCA | -0.21
CGCCGAAC | 0.366
CAGCTAGC | -0.0222
AAGATCCG | 0.41
GGAGTGTA | 0.0839
CCGAACCA | 0.356
GAGTCAAC | 0.0604
ATTCGGGG | 0.34

Sequence | PBM E-score
GCTAGACC | -0.0645
GTCCGAAC | 0.335
GGGGAAGA | -0.186
CACCCAGG | -0.115
AGTCCCCA | -0.364
CTCCGGAG | 0.304
AGGAATTA | 0.0103
ATGGCAGC | -0.171
CACGAGAG | -0.136
ACGAATTC | -0.192
GGATCCCA | 0.102
CGTCTCAG | -0.235
ACGAGCCG | 0.292
GTACGGAA | 0.323
TACCGGTA | 0.149
CCTATATA | -0.103
CCGAGCTC | 0.435
CAGACCTG | -0.17
CGCGGCTC | 0.191
CGGATCGA | 0.404
CCCCGGAA | 0.27
AATTTCCC | 0.142
GCATCCGA | 0.466
GGGAAAGA | -0.0458
TGAAACAA | -0.124

Sequence | PBM E-score
GGGCATGA | -0.248
AATCCGGC | 0.241
AATGGGGC | -0.232
AGAACTTG | -0.161
TCCAGTAA | -0.176
AATATCCG | 0.452
GAGCCCCC | -0.168
GCACGGGA | 0.305
AGTGCCGC | 0.123
TAAGAGAA | -0.344
GGGAAACA | 0.175
CAGGTGTA | -0.327
AATACCCG | 0.431
GCTCGGAA | 0.482
AACCCGAA | 0.387
CGGGTTTC | 0.277
GTCCGGAA | 0.373
CGGGTACC | 0.312
AACCAAGA | -0.0962
GGGGACAA | 0.109
AATATCTA | -0.0944
CTGGGAAA | -0.168
TATTCCAA | -0.113
CCGAGCCA | 0.407
ATCGGACG | 0.289

Sequence | PBM E-score
TCGGCTAA | 0.455
ACCGGAAC | 0.419
CAGGGGCG | -0.182
CAGGAGTC | -0.0625
CACCCGAG | 0.448
CATCAGGC | -0.149
AGGGGAGA | -0.0188
CTCGAGCA | -0.0413
GGCTCGTA | -0.0188
GACGGAGA | 0.187
AGGGTGTA | -0.093
TGCGAACA | -0.144
AATTTCCT | -0.0502
CCAGCGCC | -0.0109
CCACCGCG | -0.00158
CACCGAAA | 0.201
GTAGCAAA | -0.0766
GGGCGGAA | 0.308
CCTCGGGA | 0.444
AGGGCCAT | -0.253
ATTGGGGA | -0.245
CCGAATAA | 0.381
CCGAAACC | 0.395
GTCGAAAA | -0.122
TCCAACCA | -0.117

Sequence | PBM E-score
CTCCCCGA | 0.282
ATTCGCAG | -0.152
ACCGGAGC | 0.244
ATTAGCCC | -0.0135
AGCATCAA | -0.15
AGTCACAA | -0.173
CGCGCCTA | 0.0819
CCTCTTAA | -0.0505
CCCCGATA | 0.145
CCTACCCA | -0.208
AATTCGGT | 0.278
TGCCGAAA | 0.444
GATCGGGC | 0.22
GACCGCTA | 0.0181
CTGAACCA | -0.197
AGTTTCGC | 0.0157
ACTTCGAG | -0.0152
ATTAGGCA | -0.144
GAAGTTGA | -0.085
ATGAAGGG | -0.114
AACGGATT | 0.155
ACCGGAAT | 0.294
ACTATCGG | 0.236
TCTTCGCA | -0.0992
GGGTCCGA | 0.344

Sequence | PBM E-score
TCTCCGAA | 0.384
AGACGGGA | 0.174
CACGGATG | 0.338
GAGCCTGC | -0.0113
ACTCCAGC | -0.253
ACCATCCG | 0.406
GATTCGGC | 0.393
ACAGTGCT | -0.181
CGGTAGAG | 0.112
GGTTCGCA | 0.0434
ATCTTCCC | 0.226
CTTTCGGA | 0.432
CGGTGGTA | 0.0785
CACGGACC | 0.114
CAGATCCA | 0.0283
AGATCCCT | -0.226
ACGAAGTC | -0.264
CCTCGCTA | -0.29
ACCGGAGA | 0.187
ATGGCTAA | -0.0251
CACGAACA | -0.0987
CGGCCTGA | 0.0862
